Test results published in the supplement of paper PMC7366291.
Where a name gives a salt, the structure may show the parent alone. ± gives the standard deviation of the averaged measurements.

test system: Danio rerio Tg(wt1b:EGFP) embryo, pronephros; assay: glomerular width (mean of left and right), fold change vs DMSO control; higher = wider glomerulus; settings: 25 µM; exposure: 24-48 hpf
How it was run: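 Dechorionated Tg(wt1b:EGFP) zebrafish embryos were treated with 25 μM compound in 0.5% DMSO, in HEPES-buffered E3 with 0.003% PTU, from 24 to 48 hpf at 28.5°C. On maximum projections of dorsal pronephros images, 16 hand-placed reference points in Fiji gave distances and angles, and values more than 2 SD from the feature mean were left out. Results are fold changes over the mean of same-day DMSO-treated embryos.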

`CC(=O)O[C@]1(C(C)=O)CC[C@H]2[C@@H]3C=C(C)C4=CC(=O)CC[C@@H]4[C@H]3CC[C@@]21C` [Nomegestrol acetate] and `COc1ccccc1N1CCN(CCCNc2cc(=O)n(C)c(=O)n2C)CC1` [Urapidil hydrochloride] are within error of each other in glomerular width: 0.953 ± 0.054 for the first, 0.969 ± 0.025 for the second.

`CC1=Nc2ccc(Cl)cc2S(=O)(=O)N1` [Diazoxide] and `Nc1c2c(nc3ccccc13)CCCC2` [Tacrine hydrochloride] are within error of each other in glomerular width: 1.03 ± 0.029 for the first, 1.01 ± 0.029 for the second.

Going from `O=C1NCCN1CCN1CCC(c2cn(-c3ccc(F)cc3)c3ccc(Cl)cc23)CC1` [Sertindole] to `O=C1NCC2(CCN(CCc3ccccc3)CC2)O1` [Fenspiride hydrochloride], the glomerular width falls from 1.08 ± 0.022 to 0.944 ± 0.024.

Going from `CC(C)Oc1ccc2c(=O)c(-c3ccccc3)coc2c1` [Ipriflavone] to `O=C(N/N=C/c1ccc([N+](=O)[O-])o1)c1ccc(O)cc1` [Nifuroxazide], the glomerular width rises from 0.918 ± 0.049 to 1.02 ± 0.041.

test system: Danio rerio Tg(wt1b:EGFP) embryo, pronephros; assay: fraction of imaged embryos annotated as normal kidney; higher = less nephrotoxic; extreme values may be limits of the assay; settings: 25 µM; exposure: 24-48 hpf
How it was run: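 Zebrafish embryos carrying Tg(wt1b:EGFP) were dechorionated and exposed to 25 μM compound (0.5% DMSO) between 24 and 48 hpf at 28.5°C. Their pronephroi were imaged by widefield fluorescence, and each embryo was classed by hand from maximum projections. The measure is the fraction of embryos per treatment falling in the normal-kidney category.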

First: CC(C)NC[C@H](O)COc1ccc(CC(N)=O)cc1 [(S)-(-)-Atenolol]
Second: COc1ccc2cc(CCC(C)=O)ccc2c1 [Nabumetone]
The “fraction of imaged embryos annotated as normal kidney” value (“fraction of imaged embryos annotated” below) of the first is lower: 0.5 for the first, 0.75 for the second.

Compared with `COc1cc(C(=O)NS(=O)(=O)c2ccccc2C)ccc1Cc1cn(C)c2ccc(NC(=O)OC3CCCC3)cc12` [Zafirlukast], `O=C(O)c1cc(=O)c2c(OCC(O)COc3cccc4oc(C(=O)O)cc(=O)c34)cccc2o1` [Cromolyn disodium salt] is lower in “fraction of imaged embryos annotated” value: 1 for the first, 0.909 for the second.

First: CS(=O)(=O)c1ccc([C@@H](O)[C@@H](CF)NC(=O)C(Cl)Cl)cc1 [Florfenicol]
Second: CC(C)NC(=N)NC(=N)Nc1ccc(Cl)cc1 [Proguanil hydrochloride]
The “fraction of imaged embryos annotated” value of the first is higher: 1 for the first, 0.917 for the second.

Going from `CC(=O)OCC(=O)[C@@]12N=C(C)O[C@@H]1C[C@H]1[C@@H]3CCC4=CC(=O)C=C[C@]4(C)[C@H]3[C@@H](O)C[C@@]12C` [Deflazacort] to `CC(=O)OCC(=O)[C@@]12OC3(CCCC3)O[C@@H]1C[C@H]1[C@@H]3CCC4=CC(=O)C=C[C@]4(C)[C@@]3(F)[C@@H](O)C[C@@]12C` [Amcinonide], the “fraction of imaged embryos annotated” value rises from 0.25 to 0.417.

First: CCC(C)(C)c1ccc(CC(C)CN2C[C@@H](C)O[C@@H](C)C2)cc1 (stereo partly drawn) [Amorolfine hydrochloride]
Second: CN(C(=O)CN(CCO)CC(=O)N(C)C(C)(C)Cc1ccccc1)C(C)(C)Cc1ccccc1 [Oxethazaine]
The “fraction of imaged embryos annotated” value of the first is higher: 0.917 for the first, 0.727 for the second.

Compared with `O=C(O)CN(CCN(CC(=O)O)CC(=O)O)CCN(CC(=O)O)CC(=O)O` [Pentetic acid], `Nc1nc(=O)c2c([nH]1)NC[C@@H](CNc1ccc(C(=O)N[C@@H](CCC(=O)O)C(=O)O)cc1)N2C=O` [Folinic acid calcium salt] is lower in “fraction of imaged embryos annotated” value: 0.917 for the first, 0.583 for the second.

First: CC(=O)Nc1nnc(S(N)(=O)=O)s1 [Acetazolamide]
Second: NC(=O)N/N=C/c1ccc([N+](=O)[O-])o1 [Nitrofural]
The “fraction of imaged embryos annotated” value of the first is lower: 0.917 for the first, 1 for the second.

Compared with `CN(C)CCC(c1ccc(Br)cc1)c1ccccn1` (stereo not drawn) [Brompheniramine maleate], `CN(C)CCC=C1c2ccccc2C=Cc2ccccc21` [Cyclobenzaprine hydrochloride] is lower in “fraction of imaged embryos annotated” value: 1 for the first, 0.833 for the second.

First: CC(C)c1nc(CN(C)C(=O)N[C@H](C(=O)N[C@@H](Cc2ccccc2)C[C@H](O)[C@H](Cc2ccccc2)NC(=O)OCc2cncs2)C(C)C)cs1 [Ritonavir]
Second: CCN(CC)CCOC(=O)C(c1ccccc1)c1ccccc1 [Adiphenine hydrochloride]
The “fraction of imaged embryos annotated” value of the first is higher: 1 for the first, 0.917 for the second.

Going from `NC(=O)c1ncn([C@@H]2O[C@H](CO)[C@@H](O)[C@H]2O)n1` [Ribavirin] to `NCC[C@H](O)C(=O)N[C@@H]1C[C@H](N)[C@@H](O[C@H]2O[C@H](CN)[C@@H](O)[C@H](O)[C@H]2O)[C@H](O)[C@H]1O[C@H]1O[C@H](CO)[C@@H](O)[C@H](N)[C@H]1O` [Amikacin hydrate], the “fraction of imaged embryos annotated” value falls from 0.75 to 0.667.

Going from `CN1CCN2c3ncccc3Cc3ccccc3C2C1` (stereo not drawn) [Mirtazapine] to `O=C(CCCN1CCN(c2ccccn2)CC1)c1ccc(F)cc1` [Azaperone], the “fraction of imaged embryos annotated” value falls from 1 to 0.833.

First: CCCCNc1ccc(C(=O)OCCOCCOCCOCCOCCOCCOCCOCCOCCOC)cc1 [Benzonatate]
Second: O=C(N/N=C/c1ccc([N+](=O)[O-])o1)c1ccc(O)cc1 [Nifuroxazide]
The “fraction of imaged embryos annotated” value of the first is lower: 0.7 for the first, 0.833 for the second.

Compared with `CCCc1ncc(C[n+]2ccccc2C)c(N)n1` [Amprolium hydrochloride], `Nc1c2c(nc3ccccc13)CCCC2` [Tacrine hydrochloride] is lower in “fraction of imaged embryos annotated” value: 1 for the first, 0.833 for the second.

`CO[C@H]1/C=C/O[C@@]2(C)Oc3c(C)c(O)c4c(O)c(c(/C=N/N5CCN(C6CCCC6)CC5)c(O)c4c3C2=O)NC(=O)/C(C)=C\C=C\[C@H](C)[C@H](O)[C@@H](C)[C@@H](O)[C@@H](C)[C@H](OC(C)=O)[C@@H]1C` [Rifapentine] and `CC(=O)O[C@]1(C(C)=O)CC[C@H]2[C@@H]3C=C(C)C4=CC(=O)CC[C@@H]4[C@H]3CC[C@@]21C` [Nomegestrol acetate] are the same in “fraction of imaged embryos annotated” value: 0.909 for the first, 0.909 for the second.

`CNCCC(Oc1ccccc1OC)c1ccccc1` (stereo not drawn) [Nisoxetine hydrochloride] and `CC(C)Oc1ccc2c(=O)c(-c3ccccc3)coc2c1` [Ipriflavone] are the same in “fraction of imaged embryos annotated” value: 0.833 for the first, 0.833 for the second.

`N[C@@H]1CCCCN(c2c(F)cc3c(=O)c(C(=O)O)cn(C4CC4)c3c2Cl)C1` [Besifloxacin hydrochloride] and `O=C1NCCN1CCN1CCC(c2cn(-c3ccc(F)cc3)c3ccc(Cl)cc23)CC1` [Sertindole] are the same in “fraction of imaged embryos annotated” value: 0.833 for the first, 0.833 for the second.

First: Cn1c(=O)c2c(ncn2C)n(C)c1=O [Caffeine]
Second: COc1ccccc1N1CCN(CCCNc2cc(=O)n(C)c(=O)n2C)CC1 [Urapidil hydrochloride]
The “fraction of imaged embryos annotated” value of the first is lower: 0.9 for the first, 0.917 for the second.

Going from `O=c1[nH]cnc2c1ncn2[C@H]1CC[C@@H](CO)O1` [Didanosine] to `Cc1ncc([N+](=O)[O-])n1CCO` [Metronidazole], the “fraction of imaged embryos annotated” value rises from 0.7 to 0.917.

Going from `O=C(O)Cc1ccccc1Nc1c(Cl)cccc1Cl` [Diclofenac sodium] to `NC(=O)N1c2ccccc2CC(=O)c2ccccc21` [Oxcarbazepine], the “fraction of imaged embryos annotated” value rises from 0 to 0.833.

`CC1=Nc2ccc(Cl)cc2S(=O)(=O)N1` [Diazoxide] and `O=C1NCC2(CCN(CCc3ccccc3)CC2)O1` [Fenspiride hydrochloride] are the same in “fraction of imaged embryos annotated” value: 0.833 for the first, 0.833 for the second.
